Measured values from PubChem BioAssay (EPA / NIEHS).
The source made the active and inactive calls. How the source made its calls: active means hit-call score of the fitted dose curve at least 0.9, where 1 is the maximum; inactive means score below 0.9.

Read-out: CD69, CD69 (gene 969)
Test: BSK_SAg_CD69: BioMAP Diversity Plus: SAg Assay for CD69 Biomarker Activity (AID 2283089)
Settings: primary human HUVEC with PBMC; actives raise or lower the signal
Protocol: BSK_SAg is a cell-based, multiplexed-readout assay that uses umbilical vein endothelium and peripheral blood mononuclear cells, a human vascular primary cell co-culture, with measurements taken at 24 hours after chemical dosing in a 96-well plate.BSK_SAg_CD69 is one of 10 assay component(s) measured or calculated from the BSK_SAg assay. It is designed to make measurements of enzyme-linked immunosorbent assay, a form of binding reporter, as detected with fluorescence intensity signals by Enzyme-linked immunosorbent assay technology.Data from the assay component BSK_SAg_CD69 was analyzed into 1 assay endpoint. This assay endpoint, BSK_SAg_CD69, was analyzed with bidirectional fitting relative to DMSO as the negative control and baseline of activity. Using a type of binding reporter, gain or loss-of-signal activity can be used to understand changes in the signaling as they relate to the gene CD69. Furthermore, this assay endpoint can be referred to as a primary readout, because this assay has produced multiple assay endpoints where this one serves a signaling function. To generalize the intended target to other relatable targets, this assay endpoint is annotated to the cytokine intended target family, where the subfamily is inflammatory factor.
The levels of cell surface (or secreted, indicated by the prefix "s") biomarker endpoints were measured by ELISA. Overt cytotoxicity to cells in confluent adherent cultures (all systems other than the BT system) was assessed by measuring total protein levels using sulforhodamine B (SRB) staining in parallel cultures at the time of biomarker measurements, indicated as SRB endpoints. For proliferation assays for adherent cell types, individual cell types are cultured at sub-confluence and relative cell numbers quantified by SRB staining at time points optimized for each system (48 h: 3C and CASM3C systems; 72 h: BT and HDF3CGF systems; 96 h: SAg system). SRB was performed by staining cells with 0.1% SRB after fixation with 10% TCA and reading wells at 560 nm.Viability and proliferation of PBMC (T cells) was quantified by Alamar Blue reduction for the SAg and BT systems. For PBMC viability (referred to as PBMC Cytotoxicity within the assay endpoint names), cells were plated (75,000/well in a 96-well plate) and then chemical samples added for 1 h before addition of activators, SEB and TSST-1 (20 ng/mL final concentration each). Cells were incubated for 90 h. Then, Alamar Blue (20 uL/well) (Invitrogen, Cat DAL1100) was added for 6 h, and the plates were read with a fluorescence microplate reader at 546/580 nm (excitation/emission). For PBMC proliferation, cells were plated and activated as above but incubated for only 16 h prior to addition of Alamar Blue. Plates were read after 6 h.

Structure (SMILES)	outcome	AC50
CCOc1ccc2[nH]cc(C(=O)NCc3ccccc3)c(=O)c2n1	inactive	–
COCc1nnc(-c2ccc[n+]([O-])c2)n1-c1c(Cl)c(Cl)cc2[nH]c(=O)c(=O)[nH]c12	inactive	–
CC(C)CC(C)O (stereo not given)	inactive	–
Cc1nccn1-c1ccc(Sc2cccc(C3(C(N)=O)CCOCC3)c2)cc1	–	6.87 µM (active)
CNC(C)=O	inactive	–
FC(F)(F)C(F)(F)C(F)(F)C(F)(F)C(F)(F)C(F)(F)I	inactive	–
FC(F)C(F)(F)COCC1CO1 (stereo not given)	inactive	–
c1ccc2ncccc2c1	inactive	–
CCCCCCCC1CCC(=O)O1 (stereo not given)	inactive	–
COS(C)(=O)=O	inactive	–
FC(F)=C(F)C(F)(F)C(F)(F)C(F)(F)C(F)(F)C(F)(F)C(F)(F)F	inactive	–
CCCCC(CC)C(=O)OCCOCCOCCOC(=O)C(CC)CCCC (stereo not given)	inactive	–
Cn1c(=O)c2[nH]cnc2n(C)c1=O	inactive	–
CC(C)CCCCCCOC(=O)C1CCCCC1C(=O)OCCCCCCC(C)C (stereo not given)	inactive	–
NC(=O)N(O)[C@@H]1COc2cc(OCc3ccccc3)ccc21	inactive	–
O=C(O)[C@H](O)[C@@H](O)C(=O)O	inactive	–
O=C(Cl)C(F)(F)C(F)(F)C(F)(F)C(=O)Cl	inactive	–
OCCOCCOCCO	inactive	–
CCCCCCCCN(C)C	inactive	–
NNC(=O)c1ccncc1	inactive	–

Structure (SMILES)	outcome	AC50
NC(=O)N1c2ccccc2C=Cc2ccccc21	inactive	–
O=C(O)c1cccc(C(=O)O)c1	inactive	–
Cc1ccc(S(=O)(=O)NC(=O)NN2CCCCCC2)cc1	inactive	–
FC(F)(F)COC(OCC(F)(F)F)OCC(F)(F)F	inactive	–
CC1(C)C(=O)N(Cl)C(=O)N1Cl	inactive	–
Nc1ccn([C@@H]2O[C@H](CO)[C@@H](O)[C@@H]2O)c(=O)n1	inactive	–
CCN(CC)C(=S)SSC(=S)N(CC)CC	–	20 µM (active)
CCCCCCCCCC	inactive	–
O=C(O)c1ccc2c(c1)nc(C(=O)NC1CCN(C3CC3)CC1)n2Cc1cc(-c2ccc(Cl)s2)on1	inactive	–
OCC(CO)(CO)CO	inactive	–
O=C(NO)C1(NS(=O)(=O)c2ccc(Oc3ccc(F)cc3)cc2)CCOCC1	inactive	–
S=P(N1CC1)(N1CC1)N1CC1	inactive	–
O=c1[nH]cnc2c1ncn2[C@H]1CC[C@@H](CO)O1	inactive	–
Cn1cc[nH]c1=S	inactive	–
c1ccc2cc3ccccc3cc2c1	inactive	–
CCCC(CCC)C(=O)O	inactive	–
OC(CCl)CCl	inactive	–
CCc1ccc(O)c(C(C)(C)C)c1	inactive	–
CCCOc1ccc(S(=O)(=O)N2CCN(CC)CC2)cc1-c1nc2c(CC)n(Cc3ccccn3)nc2c(=O)[nH]1	inactive	–
NC(=O)NN=Cc1ccc([N+](=O)[O-])o1	inactive	–
